# Screening data deposited in PubChem BioAssay by National Center for Advancing Translational Sciences (NCATS).
# GALC G270D act – A Novel Cell-Based Assay to Identify Small Molecules for B -Galactocerebrosidase. 145M-Twi-hGALC-G270D cells (Twitcher mouse brain line with human GALC G270D), HMU-beta-Gal fluorescence, 48 h. Potency, µM (doses to about 57.5 µM), usual class: activators. P54803. AID 1159614, 2016. 45,000 compounds, 0.1% hits; further: potency means the concentration at half of the fitted maximal effect; 0% is about no effect; nearly all actives have a fitted effect of over 65% in size
#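 Brain-derived Twitcher mouse 145M-Twi cells stably expressing human GALC-G270D or wild-type GALC, treated live, then residual GALC activity read by fluorescence of HMU-b-Gal substrate (0.1 mM final) in citrate-phosphate buffer pH 5.2 with sodium taurocholate. Signal increase indicates enhancement.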
# GPR32 ag – qHTS for Agonists of Human Resolvin D1 Receptor DRV1; Probable G-protein coupled receptor 32 (Homo sapiens), O75388; CHO-K1 GPR32 beta-arrestin PathHunter luminescence, 90 min; zero percent set by DMSO-only wells; activation, % at 76.9 µM; 48,000 compounds, 2.5% hits; AID 1346428, 2018;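 active means activation of at least 60% and not above a set upper limit, about 1 call in 100 departs from these limits; inconclusive means activation of 40% to 60%, or above that upper limit; inactive means activation under 40%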; further: 0% is about no effect
#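 Engineered CHO-K1 line co-expressing GPR32-ProLink and EA-beta-arrestin. Compound treatment lasted 90 min at 37 °C. Luminescence was recorded after 1 h with substrate at ambient temperature, relative to DMSO basal wells.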
# B2AR arrestin ag – qHTS assay of beta-arrestin-biased ligands of beta2-adrenergic receptor: NCGC Sytravon Library Screen; Beta-2 adrenergic receptor (Homo sapiens), P07550; Potency, µM (highest dose often 46.1 µM), most hits filed as activators; 44,000 tested, under 10 active; HTLA Tango cells, beta-arrestin recruitment, luciferase luminescence, 18 h;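 further: potency means the concentration at half of the fitted maximal effect; 0% = DMSO and full agonism = EC100 isoproterenol or metaproterenol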
#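 First, Tango cells carrying beta2-AR and beta-arrestin fusions received compound up to 46 microM. After 18 hr at 37 degrees C, luciferase substrate was added for 15 minutes, then luminescence gave %Activity for curve fitting.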
# GALK inhibitor – qHTS Assay for Inhibitors of Human Galactokinase (GALK): NCGC Sytravon Library Screen; recombinant GALK, Kinase-Glo ATP luminescence, 1 h; AID 1347072, 2019; Potency, µM (doses to about 57.5 µM), without a hit: at the top dose activity, negative = inhibition, most hits filed as inhibitors; 44,000 tested, under 10 active; P51570;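 further: plate controls were full GALK reaction for no effect and reaction lacking GALK for full effect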
# Target sequence (P51570 whole entry, looked up): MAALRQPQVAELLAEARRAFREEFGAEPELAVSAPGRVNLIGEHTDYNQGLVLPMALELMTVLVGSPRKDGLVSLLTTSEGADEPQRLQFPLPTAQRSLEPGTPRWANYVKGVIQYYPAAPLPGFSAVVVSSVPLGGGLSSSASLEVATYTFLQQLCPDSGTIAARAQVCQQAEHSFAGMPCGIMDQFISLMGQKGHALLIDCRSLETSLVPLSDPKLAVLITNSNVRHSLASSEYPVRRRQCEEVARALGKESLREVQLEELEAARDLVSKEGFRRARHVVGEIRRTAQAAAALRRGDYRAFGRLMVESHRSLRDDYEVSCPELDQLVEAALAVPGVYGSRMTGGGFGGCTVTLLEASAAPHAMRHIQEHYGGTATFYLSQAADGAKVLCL
#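 Compounds were pinned into ATP buffer, then GALK-galactose mix was added (final 5 nM enzyme, 35 uM ATP, 100 uM galactose, pH 8.0). After 1 h at room temperature, Kinase-Glo Plus was added and luminescence read.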
# TSG101-PTAP inh – qHTS Validation Assay for Inhibitors of HIV-1 Budding by Blocking the Interaction of PTAP/TSG101: Sytravon Library Screen; Tumor susceptibility gene 101 protein (Homo sapiens), Q99816; Fluorescence polarization, FITC-PTAP peptide/Tsg101, 20 min; Potency, µM (highest dose often 115 µM), usual class: inhibitors; 44,000 tested, under 10 active; AID 1347069, 2019; further: potency means the concentration at half of the fitted maximal effect; 0% is about no effect
#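 Fluorescence polarization binding of Tsg101 binding domain (10 uM final) to FITC-labeled PTAP-motif peptide (50 nM final) in HEPES pH 7.5/NaCl/Tween 20/EDTA/TCEP buffer; 20 min at r.t. Actives by curve class, <25 µM, efficacy <60% inhibition.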
# Numbers without * were called inactive; i = inactive; ? = inconclusive; nt = no result shown. Sampled rows, rich in hits. Any-hit rate of the full collection: about 2.6%. Unless noted, the call rests on the fitted dose curve; in most records, active means well fitted curve in the direction sought with a large enough effect; inconclusive means small, poorly fitted or top-dose-only effect, or another doubt; inactive means no such curve, though single readings can be large; an effect the other way counts as inactive or inconclusive.
SMILES,GALC G270D act,GPR32 ag,B2AR arrestin ag,GALK inhibitor,TSG101-PTAP inh
CCc1ccc(Sc2cc(C(=O)NCCCN3CCCC(C)C3)c3ccccc3n2)cc1 (stereo unspecified),i,88.0*,i,2.7%,i
CN1CCC(N(Cc2cccs2)c2ccccc2)CC1,i,10.4,nt,nt,nt
CCc1ccccc1N1CC(c2nc3ccccc3n2CCOc2ccc(Cl)c(C)c2)CC1=O (stereo unspecified),i,77.1*,i,0.9%,i
O=C1OC2(c3ccccc31)c1cc(I)c(O)c(I)c1Oc1c2cc(I)c(O)c1I,i,-63.6,nt,nt,nt
Cn1ccc2c(OCC(=O)Nc3ccc(OC(F)(F)F)cc3)cccc2c1=O,i,35.6,i,-3.0%,i
O=C(Nc1cccc(C(F)(F)F)c1)Nc1ccc2snnc2c1,i,?,i,?,i
C[C@]1(Cn2ccnn2)[C@H](C(=O)O)N2C(=O)C[C@H]2S1(=O)=O,i,-5.1,nt,nt,nt
Cc1ccc(CCNC(=O)c2ccc3[nH]c(C)c(C)c3c2)cc1,i,2.3,i,-0.2%,i
COc1cc2cc(CNc3ccccc3)c(=O)n(CC(=O)Nc3cc(C)cc(C)c3)c2cc1OC,39.8µM*,-6.5,i,2.6%,i
CCN(CC)c1nc(-c2ccc(C(C)(C)C)cc2)nc2ccccc12,i,2.8,i,1.7%,i
Cc1cc(F)ccc1NC(=O)c1sc2nc(-c3cccs3)ccc2c1N,i,67.0*,i,-0.7%,i
CCOc1cccc(NC(=O)C2CC(=O)N(C)C(=Nc3ccc(F)cc3)S2)c1 (stereo unspecified),i,77.6*,i,-1.4%,i
Cc1cc(NC(=O)CCNS(=O)(=O)c2ccc3c(c2)CCCC(=O)N3)ccc1Br,i,100.4*,i,-1.1%,i
Cc1cccc(NS(=O)(=O)c2ccc(-n3cccn3)cc2)c1C,i,72.6*,i,3.0%,i
CCOc1ccccc1CNCc1cccn1-c1nnc(N2CCN(c3ccccc3)CC2)s1,i,48.3,i,-5.5%,i
CCN(CC)S(=O)(=O)c1nnc(NC(=O)c2ccc(C(C)C)cc2)s1,i,75.4*,i,-0.4%,i
Nc1c(I)cc(I)c(C(=O)N(CCC(=O)O)c2ccccc2)c1I,i,-21.2,nt,nt,nt
CCOc1ccc(CCNC(=O)Cn2c(-c3cccs3)cc3cc(F)ccc32)cc1OCC,i,112.0*,i,-1.8%,i
CCn1ccc2c(OCC(=O)Nc3ccccc3C)cccc2c1=O,i,44.7,i,-1.5%,i
CCOC(=O)c1ccc(NC(=O)COc2cccc3c(=O)n(C)ccc23)cc1,i,68.7*,i,-0.3%,i
O=C(O)C1CCC1,i,-27.5,nt,nt,nt
Cc1cccc(-c2noc(-c3ccccc3OCC(=O)Nc3ccccc3[N+](=O)[O-])n2)c1,i,-9.0,i,0.2%,i
CC(Oc1ccc(F)cc1)C(=O)N1CCC(c2nc3ccccc3s2)CC1 (stereo unspecified),i,67.2*,i,-5.6%,i
Cc1ccccc1C(=O)N1CCC(c2nc3ccccc3s2)CC1,i,?,i,0.4%,i
CCCCN1CCCc2cc(CN(CCCN3CCOCC3)C(=O)Nc3ccc(CC)cc3)ccc21,i,13.7,i,-3.5%,i
SMILES,GALC G270D act,GPR32 ag,B2AR arrestin ag,GALK inhibitor,TSG101-PTAP inh
COc1cc(C=C2CCC/C(=C\c3ccc(O)c(OC)c3)C2=O)ccc1O,i,-44.1,nt,nt,nt
CCN(CC)CCn1c(-c2ccccc2)csc1=Nc1ccccc1,i,84.7*,i,1.9%,i
Cc1ccc(OCC(=O)Nc2ccc(S(=O)(=O)Nc3cc(C)on3)cc2)c(Br)c1,i,?,i,-0.3%,i
CCOC(=O)c1cc(S(=O)(=O)N2CCN(c3cc(Cl)ccc3C)CC2)[nH]n1,i,-30.1,i,-1.9%,i
CCCn1ccc2c(OCC(=O)NCc3ccccc3Cl)cccc2c1=O,i,68.8*,i,-1.7%,i
Cc1c(Cl)cccc1NS(=O)(=O)c1ccc2[nH]cc(C(=O)NC3CCCC3)c(=O)c2c1,i,101.3*,i,-2.5%,i
Cc1ccccc1-c1nc(CS(=O)(=O)CC(=O)NCC(C)c2ccccc2)c(C)o1 (stereo unspecified),i,70.0*,i,0.0%,i
O=C(Cn1nnnc1-c1ccccc1F)Nc1ccc(OC(F)(F)F)cc1,i,75.1*,i,-1.5%,i
CCOc1cccc(C(=O)Nc2ccc3oc(-c4ccncc4)nc3c2)c1,i,?,i,1.2%,i
CN(Cc1ccc(C(C)(C)C)cc1)Cc1cccc2ccccc12,i,68.1*,nt,nt,nt
Cc1ccc(NC(=O)Cc2ccc(-n3c(C)nc4cccnc43)cc2)c(Cl)c1,i,33.9,i,-2.2%,i
Cc1cccc(C(=O)NCCc2sc(-c3ccccc3)nc2C)c1,i,77.7*,i,3.7%,i
COc1cccc(NC(=O)Cn2c(=O)oc3cc(S(=O)(=O)N4CCCCC4)ccc32)c1,i,115.9*,i,1.3%,i
CCOC(=O)c1cccc(NC(=O)CSc2nc3cc4ccccc4cc3[nH]2)c1,i,113.6*,i,0.0%,i
CCOc1ccccc1N1CC(c2nc3ccccc3n2CCOc2ccc(C(C)(C)C)cc2)CC1=O (stereo unspecified),i,72.9*,i,-13.1%,i
CCN(C(=O)CSc1ncc(S(=O)(=O)c2ccc(C)c(Cl)c2)c(=O)[nH]1)c1cccc(C)c1,i,75.4*,i,-3.8%,i
COc1ccc(S(=O)(=O)N(CC(=O)NC(C)c2ccccc2)c2ccc(C)cc2)cc1OC (stereo unspecified),i,76.1*,i,3.3%,i
CCc1ccc(NC(=O)Cn2nnc(C(=O)Nc3cc(C)ccc3OC)c2N)cc1,i,74.3*,i,1.8%,i
Cc1ccc(C)n1-c1c(C(=O)NCCCN2CCN(c3ccc(F)cc3)CC2)sc2ncccc12,i,-13.7,i,-0.8%,i
Cc1ccc(C(=O)Nc2ccc(-c3nc4ccccc4s3)cc2C)cc1C,i,20.7,i,0.0%,i
CCN(c1cc(C)cc(C)c1)S(=O)(=O)c1nnc(NC(=O)c2cccs2)s1,i,33.7,i,0.0%,i
CCOc1ccc(NC(=O)Nc2ccc3snnc3c2)cc1,i,86.9*,i,-2.9%,i
